# Screens: PubChem BioAssay, National Center for Advancing Translational Sciences (NCATS)
# Only some compounds are listed: those with a hit (about 18% of all), similar ones and a draw of the others.
# DT40 TDP1 no CPT: qHTS for Inhibitors of human tyrosyl-DNA phosphodiesterase 1 (TDP1): qHTS in cells in absence of CPT | DT40 Tdp1-/- hTDP1 cells, no CPT, ATP luminescence, 48 h | Potency, µM (titrated, usually from 46.2 µM), without a hit: top-dose activity change, negative = growth inhibition, most hits filed as inhibitors | 15% of 420,000 active; also: potency is read from the fitted curve at half-maximal effect; % is scaled to controls: 0 for no effect and ±100 for the full control effect; nearly all actives have a fitted effect of over 55% in size
#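 Growth kinetics read by CellTiter-Glo luminescence after ≥48 hr at 37 °C. Cells: DT40 Tdp1-/- stably carrying human TDP1, 400 per well, compound exposure in the absence of CPT (DMSO vehicle).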
# DT40 TDP1 CPT: qHTS for Inhibitors of human tyrosyl-DNA phosphodiesterase 1 (TDP1): qHTS in cells in presence of CPT; chicken DT40 Tdp1-/-;hTDP1 cells + 20 nM CPT, ATP luminescence, 48 h; Potency, µM (doses to about 46.2 µM), for the others: at the highest dose activity change, negative = growth inhibition, usual class: inhibitors; 12% of 420,000 active; also: potency is read from the fitted curve at half-maximal effect; % is scaled to controls: 0 for no effect and ±100 for the full control effect; nearly all actives have a fitted effect of over 55% in size
#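 Cell growth measured by CellTiter-Glo luminescence after a minimum 48 h, 37 C compound exposure with 20 nM CPT in Tdp1-knockout DT40 cells stably expressing hTDP1, seeded 400/well; qHTS titration format.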
# TDP1 inh: qHTS Assay for Inhibitors of Tyrosyl-DNA Phosphodiesterase (TDP1) | recombinant TDP1, AlphaScreen DNA substrate cleavage | Potency, µM (doses to about 130 µM), for inactives: top-dose activity change, negative = inhibition, hits mostly inhibitors | AID 485290, 2010 | 0.28% of 350,000 active | Tyrosyl-DNA phosphodiesterase 1 (Homo sapiens), Q9NUW8; also: potency is read from the fitted curve at half-maximal effect; % is scaled to controls: 0 for no effect and ±100 for the full control effect; nearly all actives have a fitted effect of over 40% in size
# Target sequence (Q9NUW8 whole entry, looked up): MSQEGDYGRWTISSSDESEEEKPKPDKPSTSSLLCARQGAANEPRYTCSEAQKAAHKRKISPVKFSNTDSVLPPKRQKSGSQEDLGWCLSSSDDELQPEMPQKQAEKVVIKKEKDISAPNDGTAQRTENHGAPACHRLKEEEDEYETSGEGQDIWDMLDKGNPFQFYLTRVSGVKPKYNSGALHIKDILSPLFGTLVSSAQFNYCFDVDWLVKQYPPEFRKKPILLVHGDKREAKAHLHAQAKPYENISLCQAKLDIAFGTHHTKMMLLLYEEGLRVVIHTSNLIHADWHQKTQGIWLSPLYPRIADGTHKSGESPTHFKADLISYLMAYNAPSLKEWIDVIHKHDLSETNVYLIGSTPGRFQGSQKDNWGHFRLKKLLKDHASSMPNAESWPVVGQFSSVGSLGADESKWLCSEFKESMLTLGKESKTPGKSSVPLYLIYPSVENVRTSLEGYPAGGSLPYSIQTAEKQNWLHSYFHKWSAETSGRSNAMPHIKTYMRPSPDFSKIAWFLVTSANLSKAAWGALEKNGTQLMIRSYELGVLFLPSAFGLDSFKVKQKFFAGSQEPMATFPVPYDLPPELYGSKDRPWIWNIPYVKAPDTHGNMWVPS
#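 Tdp1 1 nM final; 15 min RT w/ cpd; substrate 15 nM, 5 min; beads 10 ug/ml, 10 min; AlphaScreen read. Neg ctrl: no enzyme.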
# HepG2 viability: qHTS for Inhibitors of TGF-b: Cytotox Counterscreen. HepG2 CAGA-GFP viability, ATP luminescence, 18 h. Potency, µM (highest dose often 46.1 µM), for inactives: at the highest dose activity change, negative = cytotoxicity, hits mostly cytotoxic. 0.76% of 410,000 active. AID 588856, 2011; also: potency is read from the fitted curve at half-maximal effect
#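 HepG2 CAGA-GFP cells (1000/well, DMEM with 1% FBS) received compound, then TGF-beta at 500 pg/mL final, and were incubated 18 hours at 37 degrees C. Viability was read by CellTiter-Glo luminescence. Media-only wells were set as complete cell-killing and DMSO as no toxicity.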
# IL1B secr inh: qHTS for Inhibitors of Inflammasome Signaling: IL-1-beta AlphaLISA Primary Screen | THP-1 LPS/ATP IL-1B secretion, AlphaLISA, 16 h; stronger effect = lower value | activity change, % at 57.5 µM | 4.7% of 360,000 active | AID 743279, 2014; in the data active = activity change below about -50%; inconclusive = mostly about -30% to -49%; also: % is scaled to controls: 0 for no effect and ±100 for the full control effect
#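 Secreted IL-1B measured by AlphaLISA bead assay after 16 h compound exposure of THP-1 cells; compounds (final up to 57.5 uM) added 1 h before LPS (250 ng/mL) and ATP (1.25 mM) stimulation; lower signal means less secretion.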
# TGFb inhibitor: qHTS for Inhibitors of TGF-b; HepG2 CAGA-GFP TGF-b/SMAD3 reporter, GFP fluorescence, 18 h; TGF-beta stimulated, 500 pg/mL final; Potency, µM (doses to about 46.1 µM), inactives show top-dose activity, negative = inhibition, usual class: inhibitors; 1.2% of 410,000 active; AID 588855, 2011; also: potency is read from the fitted curve at half-maximal effect; % is scaled to controls: 0 for no effect and ±100 for the full control effect; nearly all actives have a fitted effect of over 65% in size
#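 Inhibition was scored as loss of TGF-beta-induced (500 pg/mL final, 18 hours, 37 degrees C) GFP in HEPG2 cells carrying a CAGA-GFP reporter, in DMEM with 1% FBS. Well GFP was summed per cell; Activity was normalised to unstimulated and stimulated DMSO wells, then concentration-response fitting.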
# The depositor's hits bear a star; i = inactive; ? = inconclusive; nt = not tested or not shown; [ ] = remark or other dose. Unless noted, calls follow the shape of the dose curve; as a rule, active = well fitted curve in the direction sought with a large enough effect; inconclusive = small, poorly fitted or top-dose-only effect, or another doubt; inactive = no such curve, though single readings can be large; an effect the other way counts as inactive or inconclusive.
SMILES,DT40 TDP1 no CPT,DT40 TDP1 CPT,TDP1 inh,HepG2 viability,IL1B secr inh,TGFb inhibitor
Cn1c(=O)n(C)c2cc([N+](=O)[O-])c(N3CCN(S(=O)(=O)c4ccc5ccccc5c4)CC3)cc21,?,16.4µM*,0.0%,-2.9%,?,?
CCc1nc(SCc2cc(=O)c3cc(C)ccc3[nH]2)n[nH]1,-25.6%,6.0%,8.1%,-21.9%,nt,0.0%
CC1CCCN(CCCNC(=O)CN2C(=O)CSc3ccc(S(=O)(=O)N4CCOCC4)cc32)C1 (configuration not stated),8.3%,-11.8%,1.3%,4.7%,-9.3,10.2%
Cn1cc(-c2coc3c(C(=O)Nc4ccccc4)cccc23)cn1,?,?,nt,-25.0%,-28.8,1.6%
CC1CCN(CCCCOc2ccccc2Br)CC1,?,?,-3.4%,-4.4%,-23.4,-0.1%
Cc1ccc(C)c(/C=N/NC(=S)NC(C)C)c1,5.8µM*,5.8µM*,5.6%,18.0%,4.5,-3.1%
COc1ccc(-c2cc3cc4c(cc3cn2)OCO4)cc1,-17.7%,-19.9%,0.2%,-2.4%,30.1,0.5%
COc1ccc(NC(C)=O)cc1NC(=O)C1CCCN1C(=O)c1cccs1 (configuration not stated),1.4%,-20.4%,0.5%,-0.2%,5.9,16.4%
CC(C)(C)OC(=O)N1CCC(c2c(C(=O)NCCc3ccccc3)cnn2-c2ccc(F)cc2)CC1,16.4µM*,?,-3.2%,-44.6%,nt,?
Cc1cccc(NC(=O)CN2CCC(C(=O)c3ccc4c(c3)OCCO4)CC2)c1,16.4µM*,?,9.9%,-11.3%,?,?
CCCCNC(=O)c1cc(-c2ccc(OC)cc2)nc2n[nH]c(-c3cccc([N+](=O)[O-])c3)c12,18.4µM*,20.6µM*,-2.5%,-7.5%,nt,-2.0%
O=C(Cc1coc2ccc3ccccc3c12)Nc1nnc(C2CC2)s1,23.1µM*,?,3.1%,-20.4%,28.8,4.8%
O=C(c1ccc2c(c1)N(Cc1cccc(Cl)c1)C(=O)c1ccccc1S2(=O)=O)N1CCc2ccccc21,1.64µM*,2.06µM*,0.0%,-18.9%,nt,?
Cc1cc(=O)oc2c(C)c(OCC(=O)c3ccccc3)ccc12,8.5%,-15.3%,nt,18.7%,3.7,1.4%
CC1CCN(c2oc(-c3ccco3)nc2S(=O)(=O)c2ccccc2)CC1,?,-8.5%,10.4%,-11.7%,-52.6*,8.1%
COc1cc(/C=C/C(=O)O)ccc1OCc1ccccc1C#N,8.4%,2.2%,-2.6%,-43.4%,14.0,-0.9%
COc1ccccc1CN(C)CC(=O)NC1CCCc2ccccc21 (configuration not stated),?,14.6µM*,-1.3%,-35.5%,4.4,-27.7%
N/C(=N\OC(=O)/C=C/c1ccccc1)c1ccncc1,8.5%,-17.9%,0.0%,-16.3%,-50.2*,-1.8%
Cc1cccc(Oc2nc3c(c(=O)n(C)c(=O)n3C)n2C)c1C,-25.1%,-15.9%,3.2%,2.8%,nt,-19.3%
OC(CN1CCCCCC1)CN(c1ccccc1)c1ccccc1 (configuration not stated),?,?,5.4%,-36.0%,0.0,?
Oc1ccccc1-c1nc2ccccc2nc1-c1ccccc1,?,?,5.6%,-1.5%,3.8,-1.1%
CCNC(=O)C1(C)CCCN(C(=O)c2ccc(F)c(C)c2)C1 (configuration not stated),-1.0%,-7.4%,nt,-5.1%,23.1,-0.2%
O=C(NCCCCNC(=O)C(F)(F)F)C(F)(F)F,-15.1%,-7.4%,7.9%,-4.4%,29.6,2.5%
COC(=O)c1ccc(C(=O)N2CCc3c(C(=O)NC(C)c4ccco4)c(OC)cc(=O)n3CC2)cc1 (configuration not stated),-3.8%,-1.3%,nt,nt,nt,nt
O=S(=O)(c1ccc(SCc2ccccc2)nc1)N1CCCC1,-27.0%,?,-16.5%,-17.3%,0.0,-15.6%
SMILES,DT40 TDP1 no CPT,DT40 TDP1 CPT,TDP1 inh,HepG2 viability,IL1B secr inh,TGFb inhibitor
N#Cc1c(Cl)nsc1NC(=O)c1ccccc1,8.2µM*,13µM*,-3.8%,-41.4%,?,3.55µM*
CCn1cc(C(=O)NC(C)C)c(=O)c2cc(F)c(N3CCN(C(=O)c4ccco4)CC3)cc21,18.4µM*,?,4.0%,-4.6%,-7.2,-4.0%
CC1=CC(C)(C)N2C(=O)C3(SCC(=O)N3c3ccc(F)cc3)c3cc(C)cc1c32 (configuration not stated),10.3µM*,29.1µM*,7.9%,-38.5%,-16.1,?
CC(CN1CCC(n2nccc2NC(=O)c2ccccc2Cl)CC1)c1ccccc1 (configuration not stated),-26.8%,?,1.7%[56.1 µM],0.0%,i,-2.7%
CC(=Nc1ccc(O)cc1)c1sc2ccccc2c1O,13µM*,14.6µM*,2.6%,-24.3%,-4.8,6.2%
Cc1cc(=O)c2ccc(Cl)cc2[nH]1,-21.0%,-9.1%,4.1%[234 µM],9.0%,65.1,2.4%
COc1cccc(OCc2cc(C3Nc4ccccc4C(=O)N3Cc3ccco3)ccc2OC)c1 (configuration not stated),?,?,5.0%,-0.2%,-27.3,8.3%
Cc1ccc(-c2noc(C3CCCN(C(=O)c4ccccc4Br)C3)n2)o1 (configuration not stated),?,-29.5%,nt,6.2%,21.1,-0.2%
COc1nnc(-c2ccc(N3CCCCC3)c(NC(=O)c3ccc(Cl)cc3)c2)c2ccccc12,-7.2%,-16.5%,0.0%,-0.2%,nt,12.2%
CCOC(=O)C1CCN(c2ncnc3nc[nH]c23)CC1,-25.7%,-1.4%,2.6%,-14.9%,-55.5*,-1.7%
CCOc1ccc(C(=O)N2CCC(c3nc(-c4ccc(S(=O)(=O)N5CCCC5)cc4)no3)CC2)cc1,23.1µM*,20.6µM*,4.7%,-23.9%,nt,0.0%
CCOC(=O)C(Cc1ccccc1)NC(=O)CNC(=O)CNC(=O)OCc1ccccc1 (configuration not stated),-22.7%,-3.2%,2.3%,-40.1%,-88.1*,?
O=C(CSc1ccc2nnc(-c3ccc(F)cc3)n2n1)N1CCCc2ccccc21,16.4µM*,18.4µM*,2.3%,-2.6%,-7.3,-2.8%
CCC(C)NS(=O)(=O)c1cc2c3c(c1)CCC(=O)N3CCC2 (configuration not stated),-0.9%,9.6%,4.5%,-6.7%,29.6,-23.9%
CN=C1NC(C)(C)C2CCC(C)(CC2)S1,?,-29.7%,nt,-19.0%,-13.8,-7.9%
CCC(=O)N1CCCc2cc(S(=O)(=O)N3CCC(C(=O)Nc4ccc(F)c(F)c4)CC3)ccc21,11.6µM*,-86.7%,5.5%,-16.2%,nt,?
NC1=NC(=O)/C(=C/c2cccs2)S1,-21.5%,-10.6%,-5.8%,-5.4%,-0.5,?
